According to PubChem BioAssay (EPA / NIEHS):
The source made the active and inactive calls. How the source made its calls: active means hit-call score of the fitted dose curve at least 0.9, where 1 is the maximum; inactive means score below 0.9.

How the values were obtained:
[1] = read-out: Transforming growth factor beta 1 (TGFb1), TGFB1 (gene 7040); assay: BSK_KF3CT_TGFb1: BioMAP Diversity Plus: KF3CT Assay for Transforming growth factor beta 1 (TGFb1) Biomarker Activity (AID 2283072); settings: primary human keratinocytes with fibroblasts; actives raise or lower the signal
Method in brief: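 Human keratinocyte plus foreskin fibroblast primary co-culture, dosed with chemical for 24 h. TGF-b1 quantified by ELISA. Activity fitted bidirectionally against DMSO negative control as baseline.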

[2] = read-out: Matrix Metallopeptidase 9 (MMP9), MMP9 (gene 4318); assay: BSK_KF3CT_MMP9: BioMAP Diversity Plus: KF3CT Assay for Matrix Metallopeptidase 9 (MMP9) Biomarker Activity (AID 2283074); settings: primary human keratinocytes with fibroblasts; actives raise or lower the signal;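 on AC50: MMP9 protein level quantified by ELISA in the co-culture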
Method in brief: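 Human keratinocyte and foreskin fibroblast co-culture exposed to chemicals for 24 h; MMP9 biomarker measured by ELISA, bidirectional fitting relative to DMSO; cytotoxicity tracked by SRB total protein staining in parallel cultures.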

[3] = read-out: urokinase plasminogen activator (uPA), PLAU (gene 5328); assay: BSK_KF3CT_uPA: BioMAP Diversity Plus: KF3CT Assay for urokinase plasminogen activator (uPA) Biomarker Activity (AID 2283075); settings: primary human keratinocytes with fibroblasts; actives raise or lower the signal
Method in brief: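 Primary human keratinocyte/foreskin fibroblast co-culture exposed to chemical; uPA measured by ELISA at 24 h. Bidirectional fit versus DMSO, with parallel SRB total-protein staining for cytotoxicity.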

CD40, CD40 (gene 958) [4] = assay: BSK_LPS_CD40: BioMAP Diversity Plus: LPS Assay for CD40 Biomarker Activity (AID 2283076); settings: primary human HUVEC with PBMC; actives raise or lower the signal
Method in brief: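 Using a multiplexed primary human co-culture (umbilical vein endothelium plus PBMC), CD40 was read by ELISA 24 h after dosing, with cytotoxicity tracked by sulforhodamine B staining of parallel cultures and activity fitted bidirectionally versus DMSO.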

[5] = read-out: E-selectin (Homo sapiens) (UniProt P16581); assay: BSK_LPS_Eselectin: BioMAP Diversity Plus: LPS Assay for Eselectin Biomarker Activity (AID 2283077); settings: primary human HUVEC with PBMC; actives raise or lower the signal
Method in brief: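 Dose chemical onto LPS-driven HUVEC/PBMC co-culture; after 24 h, run ELISA for E-selectin; fit up- and down-going responses relative to DMSO control.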

[6] = read-out: Interleukin-8 (IL8), CXCL8 (gene 3576); assay: BSK_LPS_IL8: BioMAP Diversity Plus: LPS Assay for Interleukin-8 (IL8) Biomarker Activity (AID 2283078); settings: primary human HUVEC with PBMC; actives raise or lower the signal
Method in brief: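 In this LPS system, chemical-treated human umbilical vein endothelium/PBMC co-cultures were harvested at 24 h for IL-8 ELISA.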

[7] = BSK_LPS_SRB: Viability Assessment in the BioMAP Diversity Plus: LPS Assay (AID 2283079); settings: primary human HUVEC with PBMC;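 further: total protein by sulforhodamine B absorbance as a cytotoxicity measure; measured one day after compound addition; fitted in both directions against DMSO so loss or gain of signal counts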
Method in brief: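 Cytotoxicity endpoint in human endothelial–PBMC co-culture: 24 h exposure, then SRB (0.1%) staining, 560 nm read.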

[8] = read-out: Interleukin-1 alpha (IL1a), IL1A (gene 3552); assay: BSK_LPS_IL1a: BioMAP Diversity Plus: LPS Assay for Interleukin-1 alpha (IL1a) Biomarker Activity (AID 2283080); settings: primary human HUVEC with PBMC; actives raise or lower the signal
Method in brief: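 Primary human HUVEC and PBMC co-culture stimulated with LPS is dosed and harvested at 24 h. Both increases and decreases in ELISA-measured IL-1a are scored relative to DMSO.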

[9] = read-out: Monocyte Chemoattractant Protein-1 (MCP1), CCL2 (gene 6347); assay: BSK_LPS_MCP1: BioMAP Diversity Plus: LPS Assay for Monocyte Chemoattractant Protein-1 (MCP1) Biomarker Activity (AID 2283081); settings: primary human HUVEC with PBMC; actives raise or lower the signal;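 on AC50: secreted MCP-1 protein quantified by ELISA in culture supernatant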
Method in brief: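 Values derive from bidirectional fitting against DMSO of ELISA-measured MCP-1 in a human primary endothelial and mononuclear cell co-culture, 24 h after chemical addition under LPS activation.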

[10] = read-out: Macrophage colony-stimulating factor (MCSF), CSF1 (gene 1435); assay: BSK_LPS_MCSF: BioMAP Diversity Plus: LPS Assay for Macrophage colony-stimulating factor (MCSF) Biomarker Activity (AID 2283083); settings: primary human HUVEC with PBMC; actives raise or lower the signal
Method in brief: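 Bidirectional fit versus DMSO of ELISA-measured M-CSF in co-cultured human umbilical vein endothelial cells and PBMC, sampled 24 h after dosing.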

[11] = read-out: Tissue Factor, F3 (gene 2152); assay: BSK_LPS_TissueFactor: BioMAP Diversity Plus: LPS Assay for Tissue Factor Biomarker Activity (AID 2283084); settings: primary human HUVEC with PBMC; actives raise or lower the signal
Method in brief: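 Read-out: CD142 ELISA, 24 h. System: LPS-driven human endothelial/PBMC co-culture. Analysis: up- or down-signal fitted against DMSO.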

[12] = read-out: Tumor necrosis factor (Homo sapiens) (UniProt P01375); assay: BSK_LPS_TNFa: BioMAP Diversity Plus: LPS Assay for Tumour Necrosis Factor alpha (TNFa) Biomarker Activity (AID 2283085); settings: primary human HUVEC with PBMC; actives raise or lower the signal
Method in brief: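 Human umbilical vein endothelial cells co-cultured with PBMC were exposed to test chemical and TNFa measured by ELISA 24 h after dosing. Bidirectional curve fitting was done relative to DMSO as negative control and baseline.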

[13] = read-out: Vascular cell adhesion molecule 1 (VCAM1), VCAM1 (gene 7412); assay: BSK_LPS_VCAM1: BioMAP Diversity Plus: LPS Assay for Vascular cell adhesion molecule 1 (VCAM1) Biomarker Activity (AID 2283086); settings: primary human HUVEC with PBMC; actives raise or lower the signal
Method in brief: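 Human umbilical vein endothelial cells co-cultured with peripheral blood mononuclear cells under LPS stimulation were exposed to test chemical for 24 h. VCAM-1 levels were then measured by ELISA, with bidirectional curve fitting relative to DMSO as negative control and baseline.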

CD38, CD38 (gene 952) = assay: BSK_SAg_CD38: BioMAP Diversity Plus: SAg Assay for CD38 Biomarker Activity (AID 2283087); settings: primary human HUVEC with PBMC; actives raise or lower the signal
Method in brief: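 Fluorescence ELISA of cell-surface CD38 served as the read-out, with either increase or decrease fitted against DMSO controls. Cells were a human umbilical vein endothelium plus PBMC co-culture under SEB/TSST-1 stimulation, measured 24 h after dosing.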

CD40, CD40 (gene 958) [14] = assay: BSK_SAg_CD40: BioMAP Diversity Plus: SAg Assay for CD40 Biomarker Activity (AID 2283088); settings: primary human HUVEC with PBMC; actives raise or lower the signal
Method in brief: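 Endpoint derived by fitting increases or decreases versus DMSO controls. CD40 is detected by fluorescence ELISA in a human vascular co-culture of endothelium and PBMC at 24 h.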

CD69, CD69 (gene 969) = assay: BSK_SAg_CD69: BioMAP Diversity Plus: SAg Assay for CD69 Biomarker Activity (AID 2283089); settings: primary human HUVEC with PBMC; actives raise or lower the signal;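 on AC50: cell surface CD69 protein quantified by ELISA with fluorescence detection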
Method in brief: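 ELISA, fluorescence read-out: CD69 on human umbilical vein endothelial cell + PBMC co-culture, 24 h post-dosing. Gain or loss of signal fitted bidirectionally against DMSO baseline.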

[15] = read-out: Monocyte Chemoattractant Protein-1 (MCP1), CCL2 (gene 6347); assay: BSK_SAg_MCP1: BioMAP Diversity Plus: SAg Assay for Monocyte Chemoattractant Protein-1 (MCP1) Biomarker Activity (AID 2283090); settings: primary human HUVEC with PBMC; actives raise or lower the signal
Method in brief: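 MCP-1 levels in the endothelial–PBMC SAg co-culture were quantified by ELISA at 24 h post-dosing; both increases and decreases versus DMSO scored. Cytotoxicity monitored by SRB total protein in parallel cultures.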

[16] = read-out: E-selectin (Homo sapiens) (UniProt P16581); assay: BSK_SAg_Eselectin: BioMAP Diversity Plus: SAg Assay for Eselectin Biomarker Activity (AID 2283091); settings: primary human HUVEC with PBMC; actives raise or lower the signal
Method in brief: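 Endpoint values derive from bidirectional fitting relative to DMSO, using ELISA-measured E-selectin in a human vascular co-culture (umbilical vein endothelium plus PBMC) sampled 24 h after dosing.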

[17] = BSK_LPS_PGE2: BioMAP Diversity Plus: LPS Assay for Prostaglandin E2 (PGE2) Biomarker Activity (AID 2283082); settings: primary human HUVEC with PBMC; actives raise or lower the signal
Method in brief: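 HUVEC plus PBMC co-culture stimulated with LPS; secreted PGE2 quantified by ELISA 24 h after chemical dosing. Activity fitted bidirectionally against DMSO as negative control and baseline; parallel SRB total-protein staining served as cytotoxicity check.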

[18] = read-out: C-C motif chemokine 2 (Homo sapiens) (UniProt P13500); assay: BSK_KF3CT_MCP1: BioMAP Diversity Plus: KF3CT Assay for Monocyte Chemoattractant Protein 1 (MCP1/CCL2) Biomarker Activity (AID 2283073); settings: primary human keratinocytes with fibroblasts; actives raise or lower the signal
Method in brief: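 Biomarker MCP-1 is measured by ELISA in primary human keratinocytes co-cultured with foreskin fibroblasts, 24 h after chemical treatment; DMSO serves as the negative control and activity baseline.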

E-selectin (Homo sapiens), sequence (P16581 whole entry, looked up): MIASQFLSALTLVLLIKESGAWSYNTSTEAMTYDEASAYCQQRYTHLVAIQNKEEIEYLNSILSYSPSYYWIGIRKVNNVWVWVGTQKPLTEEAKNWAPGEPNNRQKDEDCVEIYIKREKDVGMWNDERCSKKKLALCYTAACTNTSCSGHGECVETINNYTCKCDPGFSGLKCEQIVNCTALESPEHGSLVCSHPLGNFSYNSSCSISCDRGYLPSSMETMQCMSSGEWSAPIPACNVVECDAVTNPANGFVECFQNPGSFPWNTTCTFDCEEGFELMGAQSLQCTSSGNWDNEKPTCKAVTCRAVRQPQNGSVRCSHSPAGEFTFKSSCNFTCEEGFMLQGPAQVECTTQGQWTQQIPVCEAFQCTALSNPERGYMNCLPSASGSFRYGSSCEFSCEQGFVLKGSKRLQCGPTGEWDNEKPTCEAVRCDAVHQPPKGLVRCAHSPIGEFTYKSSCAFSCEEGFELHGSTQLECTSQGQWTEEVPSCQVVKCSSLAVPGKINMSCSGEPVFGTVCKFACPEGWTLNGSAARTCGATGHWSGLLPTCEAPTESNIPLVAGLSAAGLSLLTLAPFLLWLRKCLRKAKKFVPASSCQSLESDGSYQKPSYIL
Tumor necrosis factor (Homo sapiens), sequence (P01375 whole entry, looked up): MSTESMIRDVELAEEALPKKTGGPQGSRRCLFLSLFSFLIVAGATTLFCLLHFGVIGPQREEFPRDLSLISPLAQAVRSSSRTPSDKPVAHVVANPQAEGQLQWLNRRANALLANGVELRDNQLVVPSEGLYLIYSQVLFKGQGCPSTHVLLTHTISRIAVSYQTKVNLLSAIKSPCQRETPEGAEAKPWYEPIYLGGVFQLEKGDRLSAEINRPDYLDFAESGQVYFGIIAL

CCCCCCCCCCCCCCCC(=O)OC/C=C(C)/C=C/C=C(C)/C=C/C1=C(C)CCCC1(C)C
AC50 [1]: 0.0644 µM (active)
AC50 [2]: 0.125 µM (active)
outcome [3]: inactive
outcome (CD40, CD40 (gene 958) [4]): inactive
outcome [5]: inactive
outcome [6]: inactive
outcome [7]: inactive
outcome [8]: inactive
outcome [9]: inactive
outcome [10]: inactive
outcome [11]: inactive
outcome [12]: inactive
AC50 [13]: 20 µM (active)
AC50 (CD38, CD38 (gene 952)): 3.97 µM (active)
outcome (CD40, CD40 (gene 958) [14]): inactive
AC50 (CD69, CD69 (gene 969)): 20 µM (active)
outcome [15]: inactive
outcome [16]: inactive

O=C1OC2(c3ccccc31)c1ccc(O)c(Br)c1Oc1c2ccc(O)c1Br
AC50 [1]: 4.66 µM (active)
outcome [2]: inactive
outcome [3]: inactive
AC50 (CD40, CD40 (gene 958) [4]): 20 µM (active)
AC50 [5]: 24.5 µM (active)
outcome [6]: inactive
outcome [7]: inactive
AC50 [8]: 20 µM (active)
AC50 [9]: 20 µM (active)
AC50 [10]: 20 µM (active)
AC50 [11]: 20 µM (active)
outcome [12]: inactive
AC50 [13]: 20 µM (active)
AC50 (CD38, CD38 (gene 952)): 20 µM (active)
AC50 (CD40, CD40 (gene 958) [14]): 28.8 µM (active)
AC50 (CD69, CD69 (gene 969)): 20 µM (active)
AC50 [15]: 20 µM (active)
AC50 [16]: 26 µM (active)

COc1ccc(OC)c(N=Nc2c(O)ccc3ccccc23)c1
AC50 [1]: 3.97 µM (active)
AC50 [2]: 4.27 µM (active)
AC50 [3]: 7.69 µM (active)
AC50 (CD40, CD40 (gene 958) [4]): 3.84 µM (active)
AC50 [5]: 20 µM (active)
outcome [6]: inactive
outcome [7]: inactive
AC50 [8]: 6.45 µM (active)
AC50 [9]: 8.02 µM (active)
AC50 [10]: 20 µM (active)
AC50 [11]: 20 µM (active)
AC50 [12]: 20 µM (active)
AC50 [13]: 20 µM (active)
AC50 (CD38, CD38 (gene 952)): 20 µM (active)
AC50 (CD40, CD40 (gene 958) [14]): 3.97 µM (active)
outcome (CD69, CD69 (gene 969)): inactive
outcome [15]: inactive
outcome [16]: inactive

CC(=O)C1(C)CC2=C(CCCC2(C)C)CC1C (configuration not stated)
outcome [1]: inactive
AC50 [2]: 10.9 µM (active)
AC50 [3]: 11.6 µM (active)
AC50 (CD40, CD40 (gene 958) [4]): 6.43 µM (active)
AC50 [5]: 9.47 µM (active)
AC50 [6]: 10.1 µM (active)
AC50 [7]: 13.3 µM (active)
AC50 [8]: 5.8 µM (active)
AC50 [9]: 10.9 µM (active)
outcome [17]: inactive
AC50 [10]: 8.91 µM (active)
AC50 [11]: 10.1 µM (active)
outcome [12]: inactive
AC50 [13]: 13 µM (active)
AC50 (CD38, CD38 (gene 952)): 33 µM (active)
AC50 (CD40, CD40 (gene 958) [14]): 15.2 µM (active)
AC50 (CD69, CD69 (gene 969)): 24.5 µM (active)
AC50 [15]: 23.6 µM (active)
AC50 [16]: 15.5 µM (active)

Oc1c(Cl)cc(Cl)c(Cl)c1Cc1c(O)c(Cl)cc(Cl)c1Cl
AC50 [1]: 2.81 µM (active)
AC50 [18]: 5.44 µM (active)
AC50 [2]: 0.74 µM (active)
AC50 [3]: 2.99 µM (active)
AC50 (CD40, CD40 (gene 958) [4]): 6.43 µM (active)
AC50 [5]: 22.8 µM (active)
AC50 [6]: 15.3 µM (active)
AC50 [7]: 14.1 µM (active)
AC50 [8]: 9.2 µM (active)
AC50 [9]: 32.5 µM (active)
outcome [17]: inactive
AC50 [10]: 11.6 µM (active)
AC50 [11]: 27.7 µM (active)
AC50 [12]: 20 µM (active)
AC50 [13]: 22.6 µM (active)
AC50 (CD38, CD38 (gene 952)): 2.31 µM (active)
AC50 (CD40, CD40 (gene 958) [14]): 7.61 µM (active)
AC50 (CD69, CD69 (gene 969)): 5.19 µM (active)
AC50 [15]: 5.46 µM (active)
AC50 [16]: 3.17 µM (active)

CN(c1nccc(=O)[nH]1)C1CCN(c2nc3ccccc3n2Cc2ccc(F)cc2)CC1
outcome [1]: inactive
outcome [18]: inactive
outcome [2]: inactive
outcome [3]: inactive
outcome (CD40, CD40 (gene 958) [4]): inactive
outcome [5]: inactive
outcome [6]: inactive
outcome [7]: inactive
outcome [8]: inactive
outcome [9]: inactive
outcome [10]: inactive
outcome [11]: inactive
outcome [12]: inactive
outcome [13]: inactive
outcome (CD38, CD38 (gene 952)): inactive
outcome (CD40, CD40 (gene 958) [14]): inactive
outcome (CD69, CD69 (gene 969)): inactive
outcome [15]: inactive
outcome [16]: inactive
